Measurements taken from ChEMBL document CHEMBL3988442, “University of Dundee, Small-Polar-MMV Screening Library” (2021).
Out of some 48,000 compounds screened, about 13,000 (27%) showed an effect of 50% or more. Some of the results follow.

test system: Wolbachia pipientis; assay: Anti-Wolbachia Cell-Based Screen; type: functional; parameters: scale not given: in the data most compounds retested in dose-response had high values; conditions: 5 µM

Row | Compound | Percent Effect
1 | Cc1cc(C(=O)N2C[C@H]3CC[C@@H]2CN(C)C3)ccc1Cl | -9.049%
2 | CCS(=O)(=O)N1CC[C@@H]2[C@H]1CCC(=O)N2CCOC | 101.4%
3 | Cc1cc(C)n(CC(=O)N2C[C@@H]3CC[C@H](C2)N(CC2CCC2)C3)c(=O)n1 | 9.507%
4 | CCc1ccc(CN2CCc3ncnc(N4CCOCC4)c3CC2)o1.O=C(O)C(F)(F)F | 10.74%
5 | O=S(=O)(NC1CC1)c1cccc(Br)c1 | -14.81%
6 | COCC1CCN(C(=O)c2cccc(S(=O)(=O)NCC3(C)COC3)c2)C1 (stereo unspecified) | -10.59%
7 | CC(NC(=O)Cn1cccn1)c1cccnc1 (stereo unspecified) | -3.155%
8 | Cc1cccc(N2CCCC3(C2)CN(c2nncs2)CCO3)c1 (stereo unspecified) | -21.39%
9 | CN(C)C(=O)[C@@H]1CCO[C@@H]2CCN(Cc3ccccc3)C[C@@H]21.O=C(O)C(F)(F)F | -6.959%
10 | CCn1nc2c(cc1=O)CN(CC1CCCCO1)CC2 (stereo unspecified) | -5.782%
11 | COc1cc(C)sc1C(=O)N1CCC(Nc2cccnc2)CC1 | -10.68%
12 | Cc1[nH]c2c(C)ccc(C)c2c1CC(=O)NCC(O)c1cccnc1 (stereo unspecified) | 0.3243%
13 | CN1CCc2c(c(COc3cncnc3)nn2CC2CC2)C1.O=C(O)C(F)(F)F | -14.06%
14 | CCSc1nnc(N2CCN(c3ccccc3)CC2)s1 | -16.68%
15 | COCC1CN(C(=O)c2cccs2)Cc2nccn2C1 (stereo unspecified) | -51.2%
16 | COc1ncccc1CNC(=O)c1cccc(C)n1 | 6.477%
17 | CCS(=O)(=O)CCNc1nc(C2CCCC2)nc2c1cnn2C | 3.087%
18 | CS(=O)(=O)c1ccc(C(O)CN2CCC(c3ccn[nH]3)CC2)cc1 (stereo unspecified) | -3.645%
19 | Cc1nc(-c2ccc(C(=O)O)cc2)cc(C2CCN(C(C)C)CC2)n1 | 130.3%
20 | C=C(C)COc1ccc(C(=O)NCCn2c(C)cc(C)nc2=O)cc1 | 3.763%
21 | Cc1noc(C)c1CCC(=O)Nc1ccn(C)n1 | 102.9%
22 | O=C(Cc1ccc(O)c(Cl)c1)N1CCCCC1CCn1cccn1 (stereo unspecified) | -6.522%

Row | Compound | Percent Effect
23 | CC(=O)NCC(=O)N1CCOCC(Cc2ccc3c(ccn3C)c2)C1 (stereo unspecified) | 143.9%
24 | O=C(CCC(=O)N1CCOCC1c1ccccc1)c1cccs1 (stereo unspecified) | -0.4955%
25 | Cc1cc(CNCC2(O)CCCN(CCCc3ccccc3)C2=O)n[nH]1 (stereo unspecified) | 11%
26 | Cc1cc(C2CCCN2C(=O)NCc2c(C)cc(C)[nH]c2=O)on1 (stereo unspecified) | 97.2%
27 | Cc1ccc(OCC(=O)Nc2ncccc2OC(F)F)cc1 | -8.184%
28 | COc1ccc(C(C(=O)O)N(C)Cc2ccon2)cc1Cl (stereo unspecified) | 4.9%
29 | Cn1ncc2c(N3CCN(C(N)=O)CC3)nc(C3CCCC3)nc21 | 2.978%
30 | CC(=O)N1CC[C@@H]2O[C@@H](COCc3csc(C)n3)CC[C@@H]21 | -30.94%
31 | CN1CC2(CCCN(Cc3cccc(Oc4ccccc4)c3)C2)OC1=O (stereo unspecified) | 123.2%
32 | CC(C)(C)OC(=O)N1CCN(S(=O)(=O)CCCC#N)C2(CCCCC2)C1 | 111.4%
33 | COCCN1CCC(CNC(=O)CCc2cc(F)ccc2F)C1 (stereo unspecified) | -0.9804%
34 | CN(Cc1ccn[nH]1)Cc1c[nH]nc1-c1ccc(F)cc1 | 4.933%
35 | CCN1C(=O)CCC12CCCN(S(=O)(=O)c1cccc(C)c1)CC2 (stereo unspecified) | -13.05%
36 | O=C(O)C(F)(F)F.O=C(O)C(F)(F)F.O=C(c1ccco1)N1CC[C@@H](N2CCOCC2)[C@@H]1Cc1ccncc1 | 0.4302%
37 | CCC1=N[C@@]2(CC[C@@H]3CN(S(=O)(=O)N(C)C)C[C@@H]32)C(=O)N1CC(C)C | -19.59%
38 | CCC(=O)N1CCN(C(=O)NCc2c(C)cc(C)cc2C)CC1 | 2.244%
39 | O=C1O[C@@H]2CN(Cc3ccccc3)C[C@@H]2N1CCCN1CCOCC1 | -2.411%
40 | CCN(CC(=O)NCCc1nc(C)no1)Cc1ccc(Cl)cc1 | -3.181%
41 | CCCc1nc(N2CCCC(CCOC)C2)c2cnn(C)c2n1 (stereo unspecified) | 105.9%
42 | c1cncc(CN2CCC(c3n[nH]c(C4CC4)n3)CC2)c1 | 10.48%
43 | CCOc1ncnc2c1CCN(C(=O)c1ccncc1F)CC2.O=C(O)C(F)(F)F | -6.025%
44 | CC(=O)N1CCOC(c2cncc(CCC(N)=O)n2)C1 (stereo unspecified) | 132.1%

Row | Compound | Percent Effect
45 | CC(Cn1cccn1)NC(=O)NCc1ccccn1 (stereo unspecified) | -2.779%
46 | CC(C)c1cc(NC(=O)c2ccncc2)[nH]n1 | 102.9%
47 | CCOc1ccccc1C(=O)N1CCCC(c2nccn2CCOC)C1 (stereo unspecified) | -0.2171%
48 | CCC1=N[C@@]2(CC[C@@H]3CN(C(=O)NCC(C)C)C[C@@H]32)C(=O)N1CCOC | 5.071%
49 | Cc1noc(CN(Cc2ccc3c(c2)OCO3)Cc2ccc(C)o2)n1 | 1.784%
50 | CCC(C)CS(=O)(=O)NC(=O)C1CCC1 (stereo unspecified) | 4.874%
51 | Cc1[nH]c(-c2ccccc2)nc1C(=O)N1CCc2[nH]cnc2C1C(=O)O (stereo unspecified) | -27.35%
52 | NS(=O)(=O)CCNC(=O)c1cc2cccc(F)c2o1 | -1.054%
53 | CCCC(=O)NCCc1nc2cc(-c3ccc(OC)cc3)ncn2n1 | 102.6%
54 | CC(C)n1ccc(=O)nc1SC1CCN(c2ccccc2F)C1=O (stereo unspecified) | -4.763%
55 | Cc1ccc(-c2cn(C3CCN(C(=O)[C@H]4CCCO4)CC3)nn2)cc1 | -12.17%
56 | COCCN1CCC(CN(C)c2nc3c(s2)c(C)nn3C)C1 (stereo unspecified) | -0.8373%
57 | O=C(NCCCO)Nc1cnc2cc(Cl)ccc2c1O | 96.93%
58 | Cc1ccc(NC(=O)N2CCCC2)c(OCC2CCCO2)c1 (stereo unspecified) | 97.39%
59 | CS(=O)(=O)N(Cc1ccon1)c1ccc(F)cc1 | -1.74%
60 | O=C(NC[C@@H]1CCCO1)c1cccnc1N1CCCC1c1ccccc1 (stereo partly specified) | 120.1%
61 | CC(C)CN1C[C@H]2N(c3ncccn3)CCC[C@@]2(C(=O)NCC2CC2)C1 | 98.73%
62 | O=C(c1ccnnc1)N1C[C@@H](OCC2CCCC2)[C@H]2OCCC[C@H]21 | -2.599%
63 | O=C1CC(N(C(=O)c2ccccc2Br)C2CC2)C(=O)N1 (stereo unspecified) | -20.12%
64 | Nc1c(N2CCCC2)ncnc1N1CCOCC1 | 108.5%
65 | CC(C)C(C)N(C)C(=O)COc1ccccc1C#N (stereo unspecified) | 106.3%
66 | O=C(O)C(F)(F)F.O=C(c1ccoc1)N1CC[C@H]2OCC[C@@]2(COc2ncccc2F)C1 | 0.551%
